An excerpt weighted towards active compounds, which were near 2.7% of everything screened.
RXFP1 antagonist – antagonists of human relaxin receptor RXFP1; activity change, negative = inhibition, % at 57.5 µM; Q9HBX9; 350,000 tested, 0.59% active; AID 1259400; HEK293-RXFP1, relaxin-stimulated cAMP HTRF, 30 min; stronger effect = lower value;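 active = activity change of -60% or lower, but not beyond a set lower limit; inconclusive = change between -60% and -40%, or beyond the set limit; inactive = change above -40%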
Target sequence (Q9HBX9 whole entry, looked up): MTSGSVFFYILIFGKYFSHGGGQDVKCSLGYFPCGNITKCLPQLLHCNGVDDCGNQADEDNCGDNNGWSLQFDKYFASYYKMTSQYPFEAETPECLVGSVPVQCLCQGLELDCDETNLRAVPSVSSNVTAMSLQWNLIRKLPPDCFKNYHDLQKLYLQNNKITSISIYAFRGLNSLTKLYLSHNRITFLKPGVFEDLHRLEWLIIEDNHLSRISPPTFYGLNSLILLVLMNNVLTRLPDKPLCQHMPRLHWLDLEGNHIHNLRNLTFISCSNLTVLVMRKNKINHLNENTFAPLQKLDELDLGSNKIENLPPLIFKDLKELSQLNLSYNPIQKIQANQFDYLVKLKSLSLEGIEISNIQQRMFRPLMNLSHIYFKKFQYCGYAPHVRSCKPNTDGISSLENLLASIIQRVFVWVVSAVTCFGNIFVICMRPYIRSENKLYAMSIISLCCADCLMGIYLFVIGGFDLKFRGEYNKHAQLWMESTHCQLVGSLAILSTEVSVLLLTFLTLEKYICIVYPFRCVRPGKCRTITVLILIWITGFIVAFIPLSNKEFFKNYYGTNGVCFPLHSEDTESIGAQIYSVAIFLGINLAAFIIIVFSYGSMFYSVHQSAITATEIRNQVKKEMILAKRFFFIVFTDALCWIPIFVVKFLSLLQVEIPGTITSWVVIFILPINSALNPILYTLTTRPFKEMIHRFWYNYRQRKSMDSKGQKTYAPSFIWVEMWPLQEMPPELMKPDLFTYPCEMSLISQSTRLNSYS
RXFP1 agonist – RXFP1 (human) receptor agonism. HEK293T-RXFP1 cAMP TR-FRET, 30 min; response scale: percent of porcine relaxin response, buffer zero. Q9HBX9. AID 2676. Potency, µM (series often up to 57.5 µM), usual class: activators. 370,000 tested, 0.3% active; active = well fitted activation curve with a large enough effect; inconclusive = small, poorly fitted or top-dose-only effect; also: nearly all actives have a fitted effect of over 60% in size
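cAMP rise read by TR-FRET after 30 min, 37C compound exposure (up to 58 uM) in RXFP1-transfected HEK293 cells with Ro 20174 present. EC50 from Hill-equation fits, with 29 nM porcine relaxin as 100% and buffer as basal.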
gsp antag – antagonizes gsp, the McCune-Albright syndrome mutation. gsp-mutant cells, cAMP HTRF, 30 min. 340,000 tested, 0.4% active. AID 624288. Potency, µM (titrated, usually from 76.9 µM), actives largely listed as inhibitors; calls by dose curve; cell line not stated here;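 also: intracellular cAMP measured with PDE inhibitor Ro 20-1724 present during compound exposure; nearly all actives have a fitted effect of over 65% in size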
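G418-selected cells were plated in DMEM/10% FBS for 16-24 h at 37C, then treated with compounds plus the PDE inhibitor […] (300 uM solution added) for 30 min at 37C. Intracellular cAMP was measured by HTRF after 30 min lysis at room temperature.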
pAkt inh – Akt phosphorylation inhibition; Neuro2A IGF-stimulated pAkt S473 HTRF, 20 min; stronger effect = lower value; activity change, % for hits at 50 µM; 360,000 tested, 0.32% active; AID 651550; in the data active = activity change below about -80%; inconclusive = mostly about -51% to -80%
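Neuro2A cells (4,500/well, DMEM with 0.5% FBS) were treated with compound at a single 50 µM final concentration, stimulated with 6 nM IGF for 20 min at 37 °C, and lysed. Phospho-Akt Ser473 was read by HTRF as 665/615 ratio ×10^4.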
ClpP mod – qHTS Assay for Activators of ClpP. 340,000 tested, 1.9% active. purified B. subtilis ClpP, FRET peptide cleavage, 20 min. ATP-dependent Clp protease proteolytic subunit (Bacillus subtilis (strain 168)), P80244. Potency, µM (titrated, usually from 57.5 µM); active = well fitted falling curve with a large enough effect; inconclusive = small, poorly fitted or top-dose-only effect; inactive = no such curve, though single readings can be large or run the other way; also: the source files actives as falling curves though it sought activators and does not explain the sign; nearly all actives have a fitted effect of over 65% in size
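FRET quenching reversal measured ClpP activation: 10 microg/mL B. subtilis ClpP at pH 8 with the FRET-FV decapeptide, read at 430 nm after 320 nm excitation. The 20-min minus 0-min signal was scaled between DMSO/no-enzyme wells and ADEP (5.8 microM final).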
gsp agonist – gsp mutant agonism; gsp mutant cells, cAMP HTRF, 30 min; 340,000 tested, 0.13% active; Potency, µM (highest dose often 76.9 µM), most hits filed as activators; AID 624287; active = well fitted activation curve with a large enough effect; inconclusive = small, poorly fitted or top-dose-only effect, or another doubt; inactive = no such curve, though single readings can be large or run the other way; cell line not stated here;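 also: phosphodiesterase inhibitor Ro 20-1724 added with compounds to block cAMP breakdown; nearly all actives have a fitted effect of over 60% in size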
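Cells stably selected in G418 were plated at 2000/well, grown 16-24 hr, then given compounds in DMSO with the PDE inhibitor […] (300 uM solution added) for 30 min at 37C; cAMP was read by HTRF.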
Numbers stand for hits; n = inactive; u = inconclusive; x = no result shown; [ ] = remark or other dose.

SMILES	RXFP1 antagonist	RXFP1 agonist	gsp antag	pAkt inh	ClpP mod	gsp agonist
Cc1ccc(S(=O)(=O)c2cn(C)c3cc(N4CCN(C)CC4)c(F)cc3c2=O)c(C)c1	u	n	n	n	n	n
COC(=O)c1cccc(NC(=S)N2CCN(C)CC2)c1	n	n	n	n	12.6µM	n[15.4 µM]
Cc1ccc(Sc2c(C=O)c3ccccc3n2C)cc1	n	n	n	n	n	18µM
O=Cc1cn(-c2ccccc2)nc1-c1cc2c(ccc3ccccc32)oc1=O	n	n	n	n	5.62µM	n
COCc1cc(C)nc(OCC(=O)N/N=C/c2cccc(OC)c2)c1C#N	n	n	n	n	28µM	n
COc1ccc(-c2ccc(N3C(c4ccsc4)=Cc4ccc(F)cc4C3c3c[nH]c4ccccc34)cc2)cc1 (stereo not given)	x	x	x	n	n	x
CC(C)CCOc1ccccc1Cn1c(=O)sc2ccccc21	u	n	x	x	n	x
COc1ccc(C(NC(=O)C2CCCCC2)c2c(O)ccc3ccccc23)cc1 (stereo not given)	n	n	n	n	25µM	n
O=S(=O)(c1ccc2c(c1)OCCO2)N1CCN(CCc2ccccc2)CC1	x	x	x	x	n	x
O=[N+]([O-])c1ccc(F)c(CN2CCN(c3ncc(Cc4ccccc4)cn3)CC2)c1	x	x	x	n	n	x
O=C(O)Cn1nc(-c2ccccc2)oc1=O	n	n	n	n	n	n
COc1ccccc1CN1CC(C(=O)NC2(c3ccccc3)CC2)CCC1=O (stereo not given)	n	n	n	n	32µM	n
O=C(COc1ccc2ccc(=O)oc2c1)NC1CCCCC1	n	n	n	n	10µM	n
C=CCOc1c(Cl)cc(CNc2ccc(C)c(Cl)c2)cc1OC	x	n	x	x	x	x
Nc1ccc(Cc2ccc(C=O)cc2)cc1	x	x	x	x	n	x
COc1cccc(CN(C)C(=O)c2cc(COc3ccc4ncccc4c3)on2)c1	n	n	35µM	n	x	n[15.4 µM]
O=C1c2cnc3nc(SCc4ccc(Cl)cc4)nn3c2CC2c3ccccc3CCN12 (stereo not given)	n	n	n	u	31.6µM	n
c1ccc2[nH]cnc2c1	x	x	n	n	n	x
Cc1cc(=O)n2c(C(=O)Nc3ccc(F)c(Cl)c3)c(C(=O)Nc3cccc(C)c3C)sc2n1	n	n	x	x	n	x
c1ccc2c(c1)[nH]c1c(NCC3CCCO3)ncnc12 (stereo not given)	n	n	35.5µM	n	28.2µM	n
CCCSc1cc(N2CCCC2)nc(-c2ccccc2)n1	n	n	n	n	n	n
CN(C)CCSc1nnc2sc3ccccc3n12	n	n	n	-106%	n	u
CN(C(=O)COC(=O)/C=C/c1cccs1)C1CCCCC1	-88.2	x	n	n	x	n
CCOc1c(N2CCOCC2)cnn(C)c1=O	n	x	x	x	x	x
COc1ccc(-n2nc(CCC(=O)N(C)O)cc2-c2ccc(Cl)cc2)cc1	n	x	x	x	x	x
SMILES	RXFP1 antagonist	RXFP1 agonist	gsp antag	pAkt inh	ClpP mod	gsp agonist
Cc1ccc(-c2cc(-c3nnc(SCC(=O)N(C)CCC#N)n3N)c3ccccc3n2)cc1	n	n	n	-115%	16µM	n
CCOP(=O)(Nc1cccc2oc(=O)c3ccccc3c12)OCC	n	x	n	n	11µM	n
COc1ccc(OC)c(/C=N/NC(=O)CCCC(=O)Nc2cccc(Br)c2)c1	n	n	n	n	25µM	u
CCN(Cc1ccccc1)C(=O)c1c[nH]c2ccc(S(=O)(=O)N(C)CCC#N)cc2c1=O	x	n	n	n	32µM	n
Cc1cc(C(=O)C(C)OC(=O)C2=NNC(=O)CC2)c(C)n1-c1ccc(OC(F)F)cc1 (stereo not given)	n	n	n	n	20µM	n
CCNC(=O)COC(=O)c1ccc(-c2nc3ccccc3s2)s1	n	n	n	n	n	n
N#Cc1c(N)nc2c(c1-c1ccncc1)CCCCC2	n	n	n	n	22µM	n
COc1cccc(CNC(=O)c2ccccc2N)c1	n	n	n	n	5.6µM	u
CS(=O)(=O)Nc1ccc(C2=NN(C(=O)C3CCCCC3)C(c3cccs3)C2)cc1 (stereo not given)	n	n	25.1µM	n	n	n[15.4 µM]
CN1CCN(Cc2c(O)ccc3c(=O)c(Oc4ccccc4Cl)c(C(F)(F)F)oc23)CC1	n	n	n	n	n	n
O=C(COc1ccc(F)cc1)NCc1ccc2c(c1)CCN2C(=O)c1ccc(F)cc1	n	n	x	x	n	x
c1csc(-c2ccc3ccccc3n2)c1	n	n	n[15.4 µM]	n	14.1µM	n
COc1cc(NC(=O)CSCC(=O)Nc2cc(OC)cc(OC)c2)cc(OC)c1	n	n	n	n	n	u
O=c1ccc2cc(S(=O)(=O)N3CCN(c4ccc(Cl)cc4)CC3)ccc2o1	n	n	n	n	x	n[15.4 µM]
Cc1cc(N)n2ncc(-c3ccc(Cl)cc3)c2n1	n	n	n	n	22µM	n
O=C(CCCn1c(=S)[nH]c2ccsc2c1=O)NC1CCCCC1	u	n	n	n	n	u
CCOCCOC(=O)c1cccc2c1-c1ccccc1C2=O	n	n	n	n	n	n
CCOC(=O)c1ccccc1NC(=O)CSc1nc2c(c(=O)n(C)c(=O)n2C)n1C	x	n	x	x	x	x
Cc1ccc(Nc2nc(-c3ccc(S(=O)(=O)N4CCCC4)cc3)cs2)cc1C	n	n	n	x	u	u
Brc1ccc(C2=CC(c3cccs3)n3ncnc3N2)cc1 (stereo not given)	n	n	n	n	32µM	n
COC(=O)c1cc(C#N)c(NCc2ccccc2)nc1C	n	n	n	n	32µM	n
N#CC(C#N)=C1C=C2C=C(N3CCCCC3)CCC2CC1 (stereo not given)	n	n	40µM	n	n	n
Cc1ccccc1-c1cn(-c2ccccc2)c(=S)[nH]1	n	n	n	n	x	n[15.4 µM]
CCCCCCc1nc2c(=O)[nH]c3ccccc3c2o1	n	n	n	-87%	n	n
CCCCSc1nnc(-c2ccc(NC(C)=O)cc2)n1C	n	n	n	n	n	n
Cc1ccccc1NC(=O)C1CCN(C(=O)c2ccc(F)cc2)CC1	n	n	x	x	n	x
CCn1c(SCC(=O)c2c[nH]c3ccccc23)nc2cc(S(=O)(=O)N3CCOCC3)ccc21	n	n	n	n	28µM	n
CCOC(=O)c1cc2sccc2n1CC(=O)N1CCCc2ccccc21	n	n	n	n	n	n
O=C(O)C(O)c1ccccc1 (stereo not given)	x	n	n	n	n	x
O=C(Oc1cccc(NC(=O)c2ccco2)c1)c1cccc(S(=O)(=O)N2CCCCC2)c1	n	n	n	-116%	n	n
